Consider one compound from ChEMBL document CHEMBL2218924, “A broad activity screen in support of a chemogenomic map for kinase signalling research and drug discovery” (Biochem J, 2013).

The structures appear in SMILES notation.

The target in experiment [1] is T1, Ephrin type-B receptor 1 (Homo sapiens) (UniProt P54762).
T1 sequence (whole entry): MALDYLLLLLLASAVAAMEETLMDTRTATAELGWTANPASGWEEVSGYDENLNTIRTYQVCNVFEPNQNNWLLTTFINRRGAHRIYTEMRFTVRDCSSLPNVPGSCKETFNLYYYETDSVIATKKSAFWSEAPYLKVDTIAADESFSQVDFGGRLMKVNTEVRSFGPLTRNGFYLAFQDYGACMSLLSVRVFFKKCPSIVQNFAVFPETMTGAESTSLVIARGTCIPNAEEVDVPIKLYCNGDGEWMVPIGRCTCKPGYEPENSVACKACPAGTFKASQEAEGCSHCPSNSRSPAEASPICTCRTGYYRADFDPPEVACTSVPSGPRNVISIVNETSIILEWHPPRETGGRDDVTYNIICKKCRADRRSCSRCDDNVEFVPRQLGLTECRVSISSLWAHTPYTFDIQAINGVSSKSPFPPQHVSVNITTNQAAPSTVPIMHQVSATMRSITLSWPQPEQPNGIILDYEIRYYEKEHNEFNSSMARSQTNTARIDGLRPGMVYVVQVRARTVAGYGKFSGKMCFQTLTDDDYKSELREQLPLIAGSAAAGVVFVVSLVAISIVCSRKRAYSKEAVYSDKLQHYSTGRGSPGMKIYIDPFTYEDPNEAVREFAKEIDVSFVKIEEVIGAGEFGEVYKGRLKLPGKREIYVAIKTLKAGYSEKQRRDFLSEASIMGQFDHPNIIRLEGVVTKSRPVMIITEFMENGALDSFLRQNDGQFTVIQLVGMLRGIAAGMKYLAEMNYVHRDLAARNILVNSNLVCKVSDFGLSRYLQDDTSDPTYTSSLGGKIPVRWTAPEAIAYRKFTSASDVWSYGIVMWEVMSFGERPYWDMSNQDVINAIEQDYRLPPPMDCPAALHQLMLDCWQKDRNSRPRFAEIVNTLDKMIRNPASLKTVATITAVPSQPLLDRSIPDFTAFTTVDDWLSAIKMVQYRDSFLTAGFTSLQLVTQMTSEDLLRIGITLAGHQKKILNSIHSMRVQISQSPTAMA
The settings on record: at 10 µM.

In experiment [2] the target is T2, Ephrin type-B receptor 2 (Homo sapiens) (UniProt P29323).
T2 sequence (whole entry): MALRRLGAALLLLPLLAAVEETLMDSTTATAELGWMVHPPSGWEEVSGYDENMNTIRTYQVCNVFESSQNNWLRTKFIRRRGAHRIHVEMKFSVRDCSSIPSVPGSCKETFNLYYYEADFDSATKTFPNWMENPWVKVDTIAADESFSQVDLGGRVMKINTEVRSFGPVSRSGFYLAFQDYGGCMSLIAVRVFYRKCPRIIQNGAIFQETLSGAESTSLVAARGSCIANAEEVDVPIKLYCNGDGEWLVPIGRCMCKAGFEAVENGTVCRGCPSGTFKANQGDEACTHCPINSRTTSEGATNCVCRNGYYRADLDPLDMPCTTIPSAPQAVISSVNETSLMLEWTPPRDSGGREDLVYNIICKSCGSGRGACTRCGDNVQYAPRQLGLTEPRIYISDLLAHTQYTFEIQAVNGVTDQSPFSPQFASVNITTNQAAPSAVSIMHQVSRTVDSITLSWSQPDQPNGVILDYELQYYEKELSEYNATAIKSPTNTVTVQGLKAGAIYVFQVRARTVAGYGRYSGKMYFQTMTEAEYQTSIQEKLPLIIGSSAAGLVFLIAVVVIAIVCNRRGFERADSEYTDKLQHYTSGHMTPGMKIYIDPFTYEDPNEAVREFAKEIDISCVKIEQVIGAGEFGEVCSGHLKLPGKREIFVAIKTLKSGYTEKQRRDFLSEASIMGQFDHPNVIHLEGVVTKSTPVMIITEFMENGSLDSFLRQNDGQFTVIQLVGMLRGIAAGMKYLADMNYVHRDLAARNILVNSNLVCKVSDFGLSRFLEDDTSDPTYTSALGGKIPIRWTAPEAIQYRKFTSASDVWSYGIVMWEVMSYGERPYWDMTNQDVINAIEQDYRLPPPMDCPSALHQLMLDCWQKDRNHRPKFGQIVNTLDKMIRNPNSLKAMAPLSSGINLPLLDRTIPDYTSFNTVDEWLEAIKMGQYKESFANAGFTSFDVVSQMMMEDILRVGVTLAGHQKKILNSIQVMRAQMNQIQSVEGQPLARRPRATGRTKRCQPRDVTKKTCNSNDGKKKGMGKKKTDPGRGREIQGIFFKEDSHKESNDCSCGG
The following applies: at 1 µM.

The target in experiment [3] is T2, Ephrin type-B receptor 2 (Homo sapiens). The settings on record: at 10 µM.
Experiment [4] deals with T3, Ephrin type-B receptor 3 (Homo sapiens) (UniProt P54753).
T3 sequence (whole entry): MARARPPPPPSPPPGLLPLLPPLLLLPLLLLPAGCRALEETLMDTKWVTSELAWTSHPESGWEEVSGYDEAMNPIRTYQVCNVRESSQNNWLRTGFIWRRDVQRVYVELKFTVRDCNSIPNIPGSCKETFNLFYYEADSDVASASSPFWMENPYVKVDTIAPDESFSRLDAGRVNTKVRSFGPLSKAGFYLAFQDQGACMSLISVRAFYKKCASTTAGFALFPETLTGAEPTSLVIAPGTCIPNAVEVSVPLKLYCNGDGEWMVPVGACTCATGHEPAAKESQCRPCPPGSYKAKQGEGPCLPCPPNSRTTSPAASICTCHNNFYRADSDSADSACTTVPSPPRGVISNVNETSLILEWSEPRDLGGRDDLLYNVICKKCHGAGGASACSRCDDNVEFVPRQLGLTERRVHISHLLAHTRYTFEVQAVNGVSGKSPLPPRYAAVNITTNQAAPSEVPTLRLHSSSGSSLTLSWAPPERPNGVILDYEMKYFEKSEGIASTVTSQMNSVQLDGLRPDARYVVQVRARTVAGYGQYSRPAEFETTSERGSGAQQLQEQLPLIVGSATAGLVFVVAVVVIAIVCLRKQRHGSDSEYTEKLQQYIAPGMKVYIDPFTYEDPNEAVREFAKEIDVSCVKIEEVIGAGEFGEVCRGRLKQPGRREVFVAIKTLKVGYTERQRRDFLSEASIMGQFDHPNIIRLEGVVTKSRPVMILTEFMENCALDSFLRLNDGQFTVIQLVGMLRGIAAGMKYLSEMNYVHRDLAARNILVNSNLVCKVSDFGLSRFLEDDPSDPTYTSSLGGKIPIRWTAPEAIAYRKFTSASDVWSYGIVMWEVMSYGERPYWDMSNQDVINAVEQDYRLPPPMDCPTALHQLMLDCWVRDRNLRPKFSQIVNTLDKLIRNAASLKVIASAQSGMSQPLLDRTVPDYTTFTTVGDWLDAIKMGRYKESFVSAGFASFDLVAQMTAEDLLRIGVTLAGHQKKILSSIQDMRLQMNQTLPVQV
The following applies: at 1 µM.

The target in experiment [5] is T3, Ephrin type-B receptor 3 (Homo sapiens). The following applies: at 10 µM.
The target of experiment [6] is T4, Ephrin type-B receptor 4 (Homo sapiens) (UniProt P54760).
T4 sequence (whole entry): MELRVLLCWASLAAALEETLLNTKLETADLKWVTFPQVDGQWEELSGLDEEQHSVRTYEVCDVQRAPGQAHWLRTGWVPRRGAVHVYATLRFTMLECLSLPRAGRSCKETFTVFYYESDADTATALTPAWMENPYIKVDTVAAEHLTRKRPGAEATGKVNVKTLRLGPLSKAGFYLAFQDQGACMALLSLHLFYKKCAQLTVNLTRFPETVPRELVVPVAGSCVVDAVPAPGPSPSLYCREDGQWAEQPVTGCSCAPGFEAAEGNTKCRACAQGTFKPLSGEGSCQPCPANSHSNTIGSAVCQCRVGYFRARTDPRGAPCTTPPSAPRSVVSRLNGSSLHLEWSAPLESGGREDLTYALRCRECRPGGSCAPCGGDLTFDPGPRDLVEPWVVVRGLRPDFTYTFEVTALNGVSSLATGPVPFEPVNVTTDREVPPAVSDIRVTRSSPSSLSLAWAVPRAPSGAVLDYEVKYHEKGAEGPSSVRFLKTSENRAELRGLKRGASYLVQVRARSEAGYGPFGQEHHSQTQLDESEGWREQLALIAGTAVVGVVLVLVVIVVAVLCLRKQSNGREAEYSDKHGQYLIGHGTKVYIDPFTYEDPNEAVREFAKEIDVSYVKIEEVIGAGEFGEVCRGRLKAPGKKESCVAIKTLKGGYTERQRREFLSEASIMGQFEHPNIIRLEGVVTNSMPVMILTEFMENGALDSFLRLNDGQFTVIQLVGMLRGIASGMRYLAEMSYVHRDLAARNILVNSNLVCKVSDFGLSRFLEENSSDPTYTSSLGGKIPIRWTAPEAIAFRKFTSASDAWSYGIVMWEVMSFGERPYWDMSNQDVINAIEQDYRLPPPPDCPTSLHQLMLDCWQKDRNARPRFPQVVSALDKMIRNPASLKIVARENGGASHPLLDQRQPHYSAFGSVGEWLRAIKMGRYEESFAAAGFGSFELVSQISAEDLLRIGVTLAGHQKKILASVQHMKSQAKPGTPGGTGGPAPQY
The settings on record: at 1 µM.

Experiment [7] has as its target T4, Ephrin type-B receptor 4 (Homo sapiens). The following applies: at 10 µM.
The target in experiment [8] is Receptor tyrosine-protein kinase erbB-4 (Homo sapiens) (UniProt Q15303). The settings on record: at 1 µM.
Receptor tyrosine-protein kinase erbB-4 (Homo sapiens), sequence (Q15303 whole entry): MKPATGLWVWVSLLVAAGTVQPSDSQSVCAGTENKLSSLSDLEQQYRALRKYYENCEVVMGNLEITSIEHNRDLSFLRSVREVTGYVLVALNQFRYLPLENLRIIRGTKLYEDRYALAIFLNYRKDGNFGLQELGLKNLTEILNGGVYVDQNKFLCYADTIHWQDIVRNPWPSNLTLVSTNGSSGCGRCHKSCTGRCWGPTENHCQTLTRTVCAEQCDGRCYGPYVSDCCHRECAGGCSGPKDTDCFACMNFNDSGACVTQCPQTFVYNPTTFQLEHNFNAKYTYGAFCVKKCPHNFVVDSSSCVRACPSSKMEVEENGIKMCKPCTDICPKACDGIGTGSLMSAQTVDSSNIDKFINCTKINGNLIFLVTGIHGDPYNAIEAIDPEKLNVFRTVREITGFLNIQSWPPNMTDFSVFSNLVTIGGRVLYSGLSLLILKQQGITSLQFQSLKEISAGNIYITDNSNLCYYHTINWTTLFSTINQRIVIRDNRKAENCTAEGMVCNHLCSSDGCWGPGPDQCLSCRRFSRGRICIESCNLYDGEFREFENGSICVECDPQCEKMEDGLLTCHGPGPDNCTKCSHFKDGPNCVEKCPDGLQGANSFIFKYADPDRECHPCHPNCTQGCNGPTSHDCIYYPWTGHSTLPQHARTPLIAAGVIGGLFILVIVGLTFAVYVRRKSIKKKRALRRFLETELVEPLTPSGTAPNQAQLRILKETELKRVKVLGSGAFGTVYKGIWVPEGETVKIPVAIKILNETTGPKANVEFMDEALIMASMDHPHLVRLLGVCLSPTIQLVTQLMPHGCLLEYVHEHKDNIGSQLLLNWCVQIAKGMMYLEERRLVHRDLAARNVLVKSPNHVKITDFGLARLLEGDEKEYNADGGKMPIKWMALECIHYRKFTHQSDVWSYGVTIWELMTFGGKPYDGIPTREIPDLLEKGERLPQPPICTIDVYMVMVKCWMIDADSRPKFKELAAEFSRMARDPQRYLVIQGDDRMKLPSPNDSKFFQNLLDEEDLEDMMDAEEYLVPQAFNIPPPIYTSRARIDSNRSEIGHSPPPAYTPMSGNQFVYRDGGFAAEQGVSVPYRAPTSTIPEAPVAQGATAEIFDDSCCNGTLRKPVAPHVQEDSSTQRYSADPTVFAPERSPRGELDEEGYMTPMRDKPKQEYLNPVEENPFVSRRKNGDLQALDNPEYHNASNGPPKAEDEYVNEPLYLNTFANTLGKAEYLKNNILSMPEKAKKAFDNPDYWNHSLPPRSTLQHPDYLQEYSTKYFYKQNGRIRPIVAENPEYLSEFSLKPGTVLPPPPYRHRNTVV
For experiment [9] the target is unchanged. The following applies: at 10 µM.
The target in experiment [10] is Focal adhesion kinase 1 (Homo sapiens) (UniProt Q05397). The following applies: at 1 µM.
Focal adhesion kinase 1 (Homo sapiens), sequence (Q05397 2-1052 limits assumed): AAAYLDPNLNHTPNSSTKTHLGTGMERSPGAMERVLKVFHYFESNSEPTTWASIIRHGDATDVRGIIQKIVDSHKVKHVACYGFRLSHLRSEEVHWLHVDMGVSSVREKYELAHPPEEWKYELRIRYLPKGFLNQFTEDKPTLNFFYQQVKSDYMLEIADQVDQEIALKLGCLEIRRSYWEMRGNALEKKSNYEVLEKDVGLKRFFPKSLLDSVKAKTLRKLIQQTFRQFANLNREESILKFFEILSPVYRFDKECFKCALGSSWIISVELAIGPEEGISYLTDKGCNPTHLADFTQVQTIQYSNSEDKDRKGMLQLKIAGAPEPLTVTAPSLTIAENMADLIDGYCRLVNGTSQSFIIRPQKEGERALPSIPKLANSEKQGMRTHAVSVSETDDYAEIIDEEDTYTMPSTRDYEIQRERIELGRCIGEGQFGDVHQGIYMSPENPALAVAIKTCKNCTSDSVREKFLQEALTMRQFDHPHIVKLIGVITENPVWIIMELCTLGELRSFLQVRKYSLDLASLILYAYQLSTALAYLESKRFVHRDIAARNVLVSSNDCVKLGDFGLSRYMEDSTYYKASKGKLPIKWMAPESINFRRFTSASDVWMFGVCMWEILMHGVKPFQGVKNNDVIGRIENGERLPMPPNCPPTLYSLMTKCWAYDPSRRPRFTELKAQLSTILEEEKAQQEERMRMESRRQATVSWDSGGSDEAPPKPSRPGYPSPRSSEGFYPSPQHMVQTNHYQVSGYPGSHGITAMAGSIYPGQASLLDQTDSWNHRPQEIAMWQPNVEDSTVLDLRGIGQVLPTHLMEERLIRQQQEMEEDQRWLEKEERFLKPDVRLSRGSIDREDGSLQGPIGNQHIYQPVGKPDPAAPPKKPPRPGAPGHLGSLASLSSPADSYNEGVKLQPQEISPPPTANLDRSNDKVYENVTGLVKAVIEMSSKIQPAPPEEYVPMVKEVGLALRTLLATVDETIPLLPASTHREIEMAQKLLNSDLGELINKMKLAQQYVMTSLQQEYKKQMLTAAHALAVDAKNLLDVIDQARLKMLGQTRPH

`CC(=O)O/N=C1\C(=C2\C(=O)Nc3cc(Br)ccc32)Nc2ccccc21`: the residual activity in experiment [1] is 47%; in experiment [2] it was 103%; in [3], 60%; in [4], 107% (inactive); in [5] it was 107%; in experiment [6] it was 71%. In addition, the residual activity in [7] was 65%; in [8] it was 96%; in experiment [9], 90%; in experiment [10] it was 95%.
